High-throughput results: PubChem, The Scripps Research Institute Molecular Screening Center
Sampled rows, rich in hits. Any-hit rate of the full collection: about 3.5%.
MITF primary = human MITF inhibition, primary screen; O75030; AlphaScreen MITF homodimerization, bead proximity signal; inhibition, % at 2.6 µM; hit rate 0.91% among 650,000; AID 1259374; in the data active means inhibition above about 50%;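 further: 0% = vehicle wells with protein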
GPR151 ag = activates the human receptor GPR151; hit rate 1% among 650,000; Q8TDV0; activation, % at 11.2 µM; PathHunter beta-arrestin GPR151 cells, luminescence; in the data active means activation above about 4.9%;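 further: 0% = median of compound wells and 100% = cells with positive control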
FBW7 act = human FBW7 E3 ligase activation, primary screen; Q969H0; AlphaScreen FBW7–phospho-cyclin E peptide binding, activator screen; normalized activity (activation), % at 26.1 µM; hit rate 0.13% among 650,000; in the data active means normalized activity above about 1.9%;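 further: purified mutant Fbw7 with reduced substrate affinity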
Target sequence (Q969H0 whole entry, looked up): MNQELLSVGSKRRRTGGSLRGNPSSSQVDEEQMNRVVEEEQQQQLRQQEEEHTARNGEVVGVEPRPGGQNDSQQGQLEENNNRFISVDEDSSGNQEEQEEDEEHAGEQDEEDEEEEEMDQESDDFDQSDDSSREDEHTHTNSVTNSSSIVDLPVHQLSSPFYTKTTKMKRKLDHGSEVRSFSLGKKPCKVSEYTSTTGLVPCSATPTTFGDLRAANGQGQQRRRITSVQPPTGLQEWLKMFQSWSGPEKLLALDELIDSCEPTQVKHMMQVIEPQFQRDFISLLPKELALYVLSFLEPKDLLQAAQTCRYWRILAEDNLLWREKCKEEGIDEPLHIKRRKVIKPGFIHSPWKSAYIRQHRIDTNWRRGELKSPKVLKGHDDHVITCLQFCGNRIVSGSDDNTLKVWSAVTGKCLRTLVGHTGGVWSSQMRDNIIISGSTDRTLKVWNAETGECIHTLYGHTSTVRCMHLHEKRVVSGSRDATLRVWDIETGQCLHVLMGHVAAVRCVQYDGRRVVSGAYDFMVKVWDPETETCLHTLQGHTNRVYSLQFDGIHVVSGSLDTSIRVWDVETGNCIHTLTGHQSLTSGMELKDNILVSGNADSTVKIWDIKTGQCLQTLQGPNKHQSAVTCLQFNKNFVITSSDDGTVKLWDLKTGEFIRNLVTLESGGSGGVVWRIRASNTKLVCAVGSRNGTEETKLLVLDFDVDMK
TEAD-YAP inh = TEAD-YAP interaction inhibition. HEK-TIYL cells, TEAD-Gal4/YAP UAS-luciferase luminescence. inhibition, % at 9.12 µM. hit rate 1.4% among 640,000; in the data active means inhibition above about 32%;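 further: 0% = median of test compound wells and 100% = reference inhibitor wells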
MITF inh conf = confirmation of human MITF inhibitors. inhibition, % at 2.6 µM. hit rate 16% among 4,700. AlphaScreen MITF homodimerization, biotin/His-MITF beads. shares compounds with MITF primary;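 active means inhibition above a cutoff derived from the DMSO control wells, cut at about 28% in these data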;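 further: 0% = MITF dimer wells with DMSO only; inhibitors lower the bead chemiluminescence by keeping MITF from dimerizing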
AS interf DR = counter-screen: compounds optically interfering with AlphaScreen | shares compounds with MITF primary | hit rate 6% among 480 | AlphaScreen optical interference counterscreen, cell-free | IC50, µM; call rule not given here
AS interf ctr = counter-screen: compounds optically interfering with AlphaScreen; hit rate 7.6% among 4,700; shares compounds with MITF primary; inhibition, % at 2.6 µM; LysRS AlphaScreen counterscreen, signal interference, triplicate;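 active means inhibition above a cutoff derived from the DMSO control wells, cut at about 30% in these data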
Starred values were filed as active, the others as inactive; i = inactive; / = no result shown.

SMILES	MITF primary	GPR151 ag	FBW7 act	TEAD-YAP inh	MITF inh conf	AS interf ctr	others
CC1(C)Cc2ccccc2C2=C(C(=O)N3CCCCCC3)C(=O)C(=O)N21	12	1	0	8	/	/
Cc1cc(Cl)cc(Br)c1OCCCCn1cncn1	63*	-1	0	9	0	-4
O=c1[nH]c2c(s1)C1c3ccccc3OCC1CS2 (stereo unspecified)	-16	0	0	1	/	/
CSc1ccc(CC(=O)NCC2CCC3(CCN(Cc4ccccn4)CC3)O2)cc1 (stereo unspecified)	69*	0	0	6	2	4
COC(=O)C1=NNC2C(=O)N(c3ccc(Cl)c(Cl)c3)C(=O)C12 (stereo unspecified)	-8	0	0	0	/	/
C=CCc1cc(OC)ccc1OCCCCn1ccnc1	78*	-1	0	4	9	11
NNC(=O)C1CCCN(Cc2cccc(Oc3ccccc3)c2)C1 (stereo unspecified)	54*	0	0	7	-5	-5
CCOC(=O)c1c(C)oc(NC(=O)c2ccc([N+](=O)[O-])cc2Cl)c1C#N	54*	1	0	2	8	13
Oc1ccc(N2CCN(CC(O)COCc3ccccc3Cl)CC2)cc1 (stereo unspecified)	56*	0	0	-3	6	23
CCOC(=O)Cn1c(CN2CCOCC2)nc2c1c(=O)n(C)c(=O)n2C	-11	0	0	3	/	/
COc1cc(CN2CCN(C3CCCC3)CC2)cc(OC)c1OC	65*	3	0	11	28*	21	AS interf DR=>6.5
CC(C)NC(=O)N1CCC(c2nnc(C(C)C)o2)CC1	-9	-1	0	-4	/	/
CC1CCCN(C2CCN(Cc3ccc(Cl)cc3)CC2)C1 (stereo unspecified)	56*	0	0	-13	6	2
CC1(C)CC(=O)C2=C(C1)NC(=O)CC2c1ccc(C(C)(C)C)cc1 (stereo unspecified)	70*	0	0	8	-5	-1
C/C(=N\NC(=O)Cc1cc(=O)[nH][nH]1)c1ccco1	59*	-1	0	7	56*	4	AS interf DR=>6.5
CCOC(=O)C1CCCN(Cc2ccc(OC)cc2)C1 (stereo unspecified)	52*	0	0	7	-5	0
O=C(O)C1CC=CCC1C(=O)Nc1nncs1 (stereo unspecified)	53*	3	0	2	48*	-4	AS interf DR=>6.5
O=S(=O)(c1ccccc1C(F)(F)F)N1CCC(c2nc3ccccc3[nH]2)CC1	73*	1	-2	-9	78*	16	AS interf DR=>6.5
CCN1CCN(CC(=O)NCc2ccc(F)cc2)CC1	79*	2	0	3	3	14
Nc1cc2c(S(=O)(=O)O)cc(S(=O)(=O)O)cc2cc1S(=O)(=O)O	52*	0	0	1	35*	28	AS interf DR=>6.5
NC(=O)c1c(NC(=O)c2cccc3ccccc23)sc2c1CCC2	17	-1	0	4	/	/
O=C(CN1CCN(Cc2cn3ccccc3n2)CC1)c1ccco1	54*	1	0	1	11	18
COc1ccc(CN2CCN(c3ccccn3)CC2)cc1O	49	-1	0	4	/	/
CCN(CC)CCCOc1ccc2ccccc2c1	66*	0	0	-24	-7	-4
COc1ccc(-c2n[nH]c(=S)n2-c2cc(OC)ccc2OC)cc1	2	1	0	7	/	/
SMILES	MITF primary	GPR151 ag	FBW7 act	TEAD-YAP inh	MITF inh conf	AS interf ctr	others
Cn1c(=O)c(-c2ccccc2N)nc2cc3ccccc3cc21	18	1	0	-65	/	/
CCOc1cc(C2NC(=O)NC3=C2CCc2ccccc23)ccc1O (stereo unspecified)	3	4	0	14	/	/
O=C(CN1CCC(N2CCCCC2)CC1)c1ccc2c(c1)OCCO2	58*	3	0	-6	11	16
Fc1ccc(CN2CCN(Cc3ccco3)CC2)cc1	70*	-1	0	4	-10	-2
COc1cc(OC)c(OC)cc1CN1CCN(Cc2ccccn2)CC1	71*	-2	0	-8	9	16
COc1cc(CN2CCN(Cc3cccc4ccccc34)CC2)cc(OC)c1	74*	-1	0	9	-11	4
COc1ccc(-c2nnc(NC(=O)c3ccccc3Cl)o2)cc1	8	1	0	-17	/	/
CCN1CCN(C(=O)C(c2ccccc2)c2ccccc2)CC1	-4	-2	0	2	/	/
CCOc1cc(CN2CCN(Cc3cccc(OC)c3)CC2)ccc1OC	24	0	0	0	/	/
O=Cc1ccccc1OCc1ccc(Br)cc1	22	1	0	-22	/	/
COc1ccccc1CN1CCc2nc(C)[nH]c(=O)c2C1	12	-1	0	-3	/	/
O=C1OC(c2ccc(Cl)c([N+](=O)[O-])c2)=N/C1=C/c1ccccc1Cl	1	-2	0	-3	/	/
COc1ccc(C(=O)/C=C/Nc2ccc(Br)cc2)cc1OC	3	-1	0	-15	/	/
COc1ccc2ccccc2c1CN1CCSCC1	54*	0	0	14	-6	-5
CCC(C)NC(=O)CSC1=Nc2ccccc2C2=NC(c3ccccc3)C(=O)N12 (stereo unspecified)	2	-1	0	-11	/	/
C[C@H](NCc1cc2ccc(F)cc2nc1OCCSc1ccccc1)C(N)=O	-14	-1	0	2	/	/
Cc1cc(C)n2nc(SCc3cccc(F)c3)nc2n1	20	0	1	-23	/	/
O=C(CNC(=O)c1cccc(F)c1)N/N=C/c1cc(Cl)ccc1O	-2	2	0	-5	/	/
CCOC(=O)C(CC)Sc1ncnc2c1nnn2-c1ccc(OC)cc1 (stereo unspecified)	0	0	0	2	/	/
COc1ccc(C(=O)CNCC2CCCO2)cc1OC (stereo unspecified)	69*	0	0	2	-14	1
COc1ccccc1/C=C/CN1CC(C)OC(C)C1 (stereo unspecified)	53*	3	0	2	0	-2
Cc1ccc(/C=N/NC(=O)C(c2ccccc2)c2ccccc2)o1	2	-1	0	3	/	/
O=C1N[C@@H](Cc2ccccc2)C(=O)N2CCN(C(=O)NC3CCCCC3)C[C@H]12	76*	1	0	13	69*	-3	AS interf DR=>6.5
COc1ccc2[nH]c(=O)c(=O)[nH]c2c1	35	1	0	12	/	/
CS(=O)(=O)N1CCN(Cc2cccc(Br)c2)CC1	63*	1	0	-12	14	15
N#CC1=c2/c(=C/c3ccco3)c(N)c(C#N)n2C(=O)C(c2ccco2)S1 (stereo unspecified)	68*	0	0	13	47*	27	AS interf DR=i
CCN1CCN(CC(=O)NCc2ccccc2OC)CC1	99*	-1	0	-6	3	13
